Drawing on PubChem BioAssay (Tox21), this text covers Potency for 18 molecules.

Assay [1] in a line: cAMP Responsive Elements (CRE) small molecule antagonists, cell-based qHTS assay: qHTS cell viability counter screen (AID 2060913). Further: nearly all actives have a fitted effect of over 40% in size. The method, boiled down:
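CRE-bla HEK293T cells were seeded in assay medium with 10% dialyzed FBS, incubated 18 hrs at 37 C, then exposed to compounds plus 0.25 uM final NKH477 for 3 hrs. Viability was read by CellTiter-Glo luminescence after 30 min, in the same wells.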
A general note: Quantitative high-throughput screening tests each substance at several concentrations.

Assay [2] can be described thus: cAMP Responsive Elements (CRE) small molecule agonists, cell-based qHTS assay: qHTS cell viability counter screen (AID 2060914). Further: nearly all actives have a fitted effect of over 50% in size. Summed up:
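Cytotoxicity was measured as ATP luminescence (CellTiter-Glo, 30 min at room temperature) in the same wells as the CRE-bla FRET read-out. HEK293T CRE-bla cells had 3 h compound exposure at 37C/5% CO2.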

Results filed as inconclusive are left out. A call without a number means that no potency is given here. The source made the active and inactive calls. The call rests on the fitted dose curve; in most records, active means well fitted cell-killing curve with a large enough effect in the repeat runs; inconclusive means weak or mixed curves, or effect the other way; inactive means flat fitted curve, though single readings scatter.

For `O=[N+]([O-])c1cc(Cl)ccc1Cl`, the Potency entry in assay [1] and in assay [2] was “inactive” throughout.

As for `Cc1cc(-c2ccc(N)c(C)c2)ccc1N`, the Potency result in assay [1] and in assay [2] was “inactive” each time.

`O=NN1CCCCCCC1`: the Potency entry in assay [1] and in assay [2] was “inactive” each time.

As to `S=C1NCCN1`, the Potency entry in assay [1] and in assay [2] was “inactive” each time.

Take `O=C(CCl)C(Cl)Cl`: the Potency entry in assay [1] and in assay [2] was “inactive” throughout.

With `Cl/C=C\Cl`, the Potency result in assay [1] and in assay [2] was “inactive” throughout.

On to `O=C(O)C(F)(F)C(F)(F)C(F)(F)C(F)(F)C(F)(F)C(F)(F)C(F)(F)F`, for which the Potency result in assay [1] and in assay [2] was “inactive” in each case.

With `Nc1ccc([N+](=O)[O-])cc1N`, the Potency result in assay [1] and in assay [2] was “inactive” in each case.

In the case of `CCCCCCCCCCCOC(=O)c1ccccc1C(=O)OCCCCCCCCCCC`, the Potency entry in assay [1] and in assay [2] was “inactive” throughout.

Turning to `C[Si](Cn1cncn1)(c1ccc(F)cc1)c1ccc(F)cc1`, the Potency entry in assay [1] and in assay [2] was “inactive” each time.

On to `C=COCCCl`, for which the Potency entry in assay [1] and in assay [2] was “inactive” each time.

Turning to `[P]#[In]`, the Potency result in assay [1] and in assay [2] was “inactive” in each case.

Regarding `O=[N+]([O-])O`, the Potency entry in assay [1] and in assay [2] was “inactive” in each case.

As for `O=[N+]([O-])c1cccc2cccnc12`, the Potency result in assay [1] and in assay [2] was “inactive” throughout.

On to `C=CCCl`, for which the Potency result in assay [1] and in assay [2] was “inactive” throughout.

On to `CCC/C=N/O`, for which the Potency result in assay [1] and in assay [2] was “inactive” in each case.

As to `CCOP(=S)(OCC)Oc1cc(C)nc(C(C)C)n1`, the Potency result in assay [1] and in assay [2] was “inactive” throughout.

Take `CN(C)C(=O)Oc1cc(OC(=O)N(C)C)cc(C(O)CNC(C)(C)C)c1` (stereo unspecified): the Potency entry in assay [1] and in assay [2] was “inactive” throughout.
